Assay outcomes deposited in PubChem by The Scripps Research Institute Molecular Screening Center.
An excerpt weighted towards active compounds, which were near 1.1% of everything screened.
GalR3 antagonist = blocks the human galanin receptor 3. inhibition, % at 3 µM. O60755. HEK293 GalR3-CNG cAMP membrane potential fluorescence; galR3 body fused to GalR1 C-terminus. 360,000 compounds, 0.44% hits;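 active = inhibition above the screen-wide average plus 3 SD, cut at about 13% in these data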;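 note: forskolin and galanin both at EC90 stimulate the cells; cAMP rise reported by CNG channel membrane potential dye signal; 0% = forskolin plus galanin with DMSO and 100% = forskolin alone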
Target sequence (O60755 1-299 limits assumed): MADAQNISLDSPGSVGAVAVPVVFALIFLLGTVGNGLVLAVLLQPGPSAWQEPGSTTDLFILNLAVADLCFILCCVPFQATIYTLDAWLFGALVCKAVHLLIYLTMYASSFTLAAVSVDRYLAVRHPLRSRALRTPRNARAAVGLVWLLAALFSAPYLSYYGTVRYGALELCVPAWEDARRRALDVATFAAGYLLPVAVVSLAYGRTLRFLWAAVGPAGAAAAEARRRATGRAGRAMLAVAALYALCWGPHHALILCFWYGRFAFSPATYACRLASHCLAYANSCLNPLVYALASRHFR
NR2F2 inh = NR2F2 (human) inhibition, primary screen; AID 686940; HEK293T NGFI-A luciferase reporter, luminescence; inhibition, % at 8.6 µM; 370,000 compounds, 0.7% hits; P24468;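 active = inhibition above a per-plate cutoff, mean inhibition of test wells between control levels plus 3 SD, cut at about 38% in these data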;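 note: cells cotransfected with COUP-TFII expression vector driving the NGFI-A reporter; 0% = median of COUP-TF2 test wells and 100% = reporter-only cells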
NCOA3 inh = human NCOA3 inhibition | Q9Y6Q9 | 360,000 compounds, 0.17% hits | inhibition, % at 3.6 µM | HEK293 GAL4-SRC3 luciferase reporter, luminescence | AID 588352;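 active = inhibition above a per-campaign cutoff, the mean of all compounds plus 3 SD, cut at about 60% in these data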;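 note: 0% = DMSO-treated cells and 100% = gossypol-treated cells at 36 µM; higher means less SRC3-driven luciferase light from the GAL4 reporter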
NCOA2 inhibitor = inhibits human steroid receptor coactivator 2. HEK293 GAL4-SRC2 luciferase reporter, luminescence. 370,000 compounds, 0.17% hits. AID 651957. inhibition, % at 9 µM;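 active = inhibition above the mean inhibition of all tested compounds plus 3 SD, set per campaign, cut at about 52% in these data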;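 note: 0% = DMSO treated cells and 100% = cells given Gossypol at 36 µM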
SRC1 inh = inhibitors of human steroid receptor coactivator 1 (SRC1). Q15788. HEK293 GAL4-SRC1 luciferase reporter, luminescence. inhibition, % at 3.6 µM. 360,000 compounds, 0.12% hits. AID 588354;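 active = inhibition above the campaign mean plus 3 SD, with each screening campaign given its own cutoff, cut at about 60% in these data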;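 note: 0% = DMSO treated cells and 100% = gossypol at 36 µM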
LRH-1 inv ag = inverse agonists of human LRH-1 (NR5A2). O00482. HEK293T StAR-luciferase reporter, LRH-1 transfected, 24 h. inhibition, % at 3.6 µM. 360,000 compounds, 0.13% hits;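 active = inhibition above the mean inhibition of all tested compounds plus 3 SD, cut at about 73% in these data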;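 note: 0% = DMSO wells and 100% = reporter-only cells lacking LRH-1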
VP16 Luc counter = inhibits VP16 reporter, flagging COUP-TFII antagonist hits | shares compounds with NR2F2 inh | 2,500 compounds, 25% hits | HEK293 Gal4-VP16 luciferase reporter, luminescence | AID 687007 | inhibition, % at 8.5 µM; in the data active = inhibition above about 13%
COUP-TFII conf = COUP-TFII (NR2F2) inhibition, confirmation assay; shares compounds with NR2F2 inh; HEK293 NGFI-A luciferase reporter, luminescence; inhibition, % at 8.5 µM; 2,500 compounds, 45% hits; AID 687008;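 active = mean inhibition over three repeats above a set limit taken from the earlier primary screen, cut at about 38% in these data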;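 note: 100% = cells given the luciferase reporter alone without the COUP-TF2 vector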
Active calls of the source: *; nt = no result shown.

SMILES	GalR3 antagonist	NR2F2 inh	NCOA3 inh	NCOA2 inhibitor	SRC1 inh	LRH-1 inv ag	VP16 Luc counter	COUP-TFII conf
Fc1ccc2[nH]c3c(NCc4ccccc4)ncnc3c2c1	-11	55*	16	31	25	31	1	38*
CCCn1c(C)cc(C(=O)CN2C(=O)c3ccccc3S2(=O)=O)c1C	-5	85*	73*	82*	75*	81*	77*	91*
C(=N\Nc1nc2ccccc2s1)/c1ccccn1	-7	63*	nt	69*	nt	nt	70*	80*
CC(C)(C)C(=O)OC12CCCN(C1)/C(=C/c1ccc(C#N)cc1)C2 (stereo unspecified)	nt	-7	nt	6	nt	nt	nt	nt
C=c1[nH]cc(C(C)c2c(C)n(C)c3ccccc23)/c1=C/C (stereo unspecified)	nt	6	nt	4	nt	nt	nt	nt
CCOc1ccc(CN2CCN(S(=O)(=O)c3ccc(NC(C)=O)cc3)CC2)cc1	6	48*	20	25	-27	25	-4	12
CCCCCCCCN1C(=O)[C@@H](CC(=O)NCc2cccs2)C[C@@]2(C(=O)OC)C1=C[C@H](COCc1ccccc1)O[C@@H]2C	nt	2	nt	16	nt	nt	nt	nt
Cc1ccc(C(=O)NNC(=O)CCCN2C(=O)/C(=C/c3ccccc3Cl)SC2=S)cc1	0	47*	34	63*	21	11	32*	33
COc1ccc(NC(=O)c2ccc(Cl)c(S(=O)(=O)N3CCc4ccccc4C3)c2)cn1	5	68*	17	6	9	28	-3	18
Cc1nn(C)c(C)c1/C=C/C(=O)c1ccc(Cl)cc1Cl	-3	47*	23	-12	9	33	-9	38*
CCCC(=O)NC(c1ccc(Cl)cc1Cl)c1ccc2cccnc2c1O (stereo unspecified)	-10	-18	37	36	28	27	nt	nt
Cc1nn(C)c(C)c1/C=C/C(=O)O	-4	10	8	-38	8	3	nt	nt
CCC(NC(=O)C1CCCN(c2ncccn2)C1)c1ccccc1 (stereo unspecified)	nt	-3	nt	2	nt	nt	nt	nt
O=C(CCc1ccccc1)N[C@H]1[C@@H](OC(=O)c2cccnc2)CCC[C@@]12C(=O)N(Cc1ccccc1)c1ccccc12	nt	2	nt	20	nt	nt	nt	nt
CCN(CC)S(=O)(=O)c1ccc(N2CCOCC2)c(NC(=O)c2ccccc2)c1	-1	1	3	5	1	1	nt	nt
O=C(/C=C(\Nc1ccc(Br)c(F)c1)c1ccccc1)c1ccccc1	-7	9	nt	-3	nt	nt	nt	nt
CCC(C)(C)c1ccc(Oc2ccc(N)cc2)cc1	3	95*	77*	91*	68*	69	91*	98*
Cc1ccccc1C(=O)N/N=C/c1ccc([N+](=O)[O-])s1	-3	57*	46	51	21	63	55*	44*
COc1ccc(-c2cc(C)no2)cc1S(=O)(=O)N1CCN(c2cccc(C)c2)C(C)C1 (stereo unspecified)	1	52*	5	18	0	13	11	54*
CN(C)c1ccc(/C=N/N=C2/NC(=O)/C(=C/c3ccc([N+](=O)[O-])cc3)S2)cc1	-2	41*	14	25	26	-4	-58	36
Cc1nc(SCc2cccc(C(=O)O)c2)nc2c1CCCC2	-4	52*	-47	53*	-48	-43	23*	4
O=C(NCc1ccccc1F)c1ccc2c(c1)OCO2	-6	1	-21	10	-2	-26	nt	nt
COc1ccc(C(=O)NNC(=S)NC(=O)/C=C/c2cccs2)cc1	-6	20	5	11	-22	15	nt	nt
CC(C)CC(=O)/C(=C/c1ccc(N(C)C)cc1)n1cncn1	-9	12	5	6	11	10	nt	nt
